Shown are actives, neighbours in structure and some others; about 8.7% of the full set was active somewhere.
hDAT+cocaine = changed hDAT dopamine uptake under cocaine IC80, either direction, primary screen, cocaine antagonist project, cell-based, LLC-PK1 hDAT, [14C]-dopamine uptake, MLSMR. Sodium-dependent dopamine transporter (Homo sapiens), Q01959. LLC-PK1 hDAT cells, [14C]-dopamine uptake with cocaine IC80; actives deviate in either direction. B-score at 10 µM. 110,000 tested, 1.3% active. AID 449768, 2010;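 active means Z score or B-score, a plate-position-corrected score, falls beyond the plate's 99.7% confidence bounds, in either direction; inactive means both scores lie inside the 99.7% bounds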;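 further: scored against the spread of the other compound wells on the same plate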
PostGolgi ctrl = growth inhibition of yeast control strain, primary screen, counter-screen for post-Golgi transport modulator project; efflux-deficient yeast background strain, growth absorbance A615, 16 h; inhibition, % at 10 µM; 98,000 tested, 5% active
Smad3 inh = Smad3/FoxH1 peptide binding inhibitors, primary screen, biochemical, TR-FRET; TR-FRET Smad3/Dy647-FoxH1 peptide binding, europium anti-His; inhibition, % at 25 µM; 88,000 tested, 0.29% active; AID 630, 2007;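 active means compounds that reduce the energy-transfer binding signal between the protein and its labelled peptide by more than half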;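 further: 0% = Smad3 plus labelled peptide maximal FRET and 100% = peptide-only background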
TNAP act mid DEA = human TNAP enzyme activators, primary screen, biochemical, luminescent, intermediate phosphate acceptor level; Alkaline phosphatase, tissue-nonspecific isozyme (Homo sapiens), P05186; activation factor at 20 µM; purified TNAP, CDP-star luminescence, 100 mM DEA, 30 min; stronger effect = higher value; scale: 0 levamisole-inhibited, 1 vehicle-only enzyme; 64,000 tested, under 10 active; AID 813, 2007;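 active means activation factor of at least 2 at 20 µM, relative to controls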
PostGolgi yeast = phenotypic screen on post-Golgi transport, primary screen; post-Golgi transport phenotypic cell assay; inhibition, % at 10 µM; 98,000 tested, 0.9% active;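 further: yeast cells grown in 1536-well plates; yeast grown about 18 h at 30C before absorbance read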
Cav32 inh = Cav3.2 calcium influx blockers – cell-based, Fluo-4 calcium fluorescence, FDSS, MLSMR library, primary screen; B-score at 10 µM; AID 449739, 2010; 100,000 tested, 4% active; Voltage-dependent T-type calcium channel subunit alpha-1H (Homo sapiens), O95180; Cav3.2-expressing cells; stronger effect = lower value;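 active means single-dose well whose peak fluorescence ratio is a statistical outlier from its plate by either plate-standardised score or position-corrected B-score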
Target sequence (O95180 whole entry, looked up): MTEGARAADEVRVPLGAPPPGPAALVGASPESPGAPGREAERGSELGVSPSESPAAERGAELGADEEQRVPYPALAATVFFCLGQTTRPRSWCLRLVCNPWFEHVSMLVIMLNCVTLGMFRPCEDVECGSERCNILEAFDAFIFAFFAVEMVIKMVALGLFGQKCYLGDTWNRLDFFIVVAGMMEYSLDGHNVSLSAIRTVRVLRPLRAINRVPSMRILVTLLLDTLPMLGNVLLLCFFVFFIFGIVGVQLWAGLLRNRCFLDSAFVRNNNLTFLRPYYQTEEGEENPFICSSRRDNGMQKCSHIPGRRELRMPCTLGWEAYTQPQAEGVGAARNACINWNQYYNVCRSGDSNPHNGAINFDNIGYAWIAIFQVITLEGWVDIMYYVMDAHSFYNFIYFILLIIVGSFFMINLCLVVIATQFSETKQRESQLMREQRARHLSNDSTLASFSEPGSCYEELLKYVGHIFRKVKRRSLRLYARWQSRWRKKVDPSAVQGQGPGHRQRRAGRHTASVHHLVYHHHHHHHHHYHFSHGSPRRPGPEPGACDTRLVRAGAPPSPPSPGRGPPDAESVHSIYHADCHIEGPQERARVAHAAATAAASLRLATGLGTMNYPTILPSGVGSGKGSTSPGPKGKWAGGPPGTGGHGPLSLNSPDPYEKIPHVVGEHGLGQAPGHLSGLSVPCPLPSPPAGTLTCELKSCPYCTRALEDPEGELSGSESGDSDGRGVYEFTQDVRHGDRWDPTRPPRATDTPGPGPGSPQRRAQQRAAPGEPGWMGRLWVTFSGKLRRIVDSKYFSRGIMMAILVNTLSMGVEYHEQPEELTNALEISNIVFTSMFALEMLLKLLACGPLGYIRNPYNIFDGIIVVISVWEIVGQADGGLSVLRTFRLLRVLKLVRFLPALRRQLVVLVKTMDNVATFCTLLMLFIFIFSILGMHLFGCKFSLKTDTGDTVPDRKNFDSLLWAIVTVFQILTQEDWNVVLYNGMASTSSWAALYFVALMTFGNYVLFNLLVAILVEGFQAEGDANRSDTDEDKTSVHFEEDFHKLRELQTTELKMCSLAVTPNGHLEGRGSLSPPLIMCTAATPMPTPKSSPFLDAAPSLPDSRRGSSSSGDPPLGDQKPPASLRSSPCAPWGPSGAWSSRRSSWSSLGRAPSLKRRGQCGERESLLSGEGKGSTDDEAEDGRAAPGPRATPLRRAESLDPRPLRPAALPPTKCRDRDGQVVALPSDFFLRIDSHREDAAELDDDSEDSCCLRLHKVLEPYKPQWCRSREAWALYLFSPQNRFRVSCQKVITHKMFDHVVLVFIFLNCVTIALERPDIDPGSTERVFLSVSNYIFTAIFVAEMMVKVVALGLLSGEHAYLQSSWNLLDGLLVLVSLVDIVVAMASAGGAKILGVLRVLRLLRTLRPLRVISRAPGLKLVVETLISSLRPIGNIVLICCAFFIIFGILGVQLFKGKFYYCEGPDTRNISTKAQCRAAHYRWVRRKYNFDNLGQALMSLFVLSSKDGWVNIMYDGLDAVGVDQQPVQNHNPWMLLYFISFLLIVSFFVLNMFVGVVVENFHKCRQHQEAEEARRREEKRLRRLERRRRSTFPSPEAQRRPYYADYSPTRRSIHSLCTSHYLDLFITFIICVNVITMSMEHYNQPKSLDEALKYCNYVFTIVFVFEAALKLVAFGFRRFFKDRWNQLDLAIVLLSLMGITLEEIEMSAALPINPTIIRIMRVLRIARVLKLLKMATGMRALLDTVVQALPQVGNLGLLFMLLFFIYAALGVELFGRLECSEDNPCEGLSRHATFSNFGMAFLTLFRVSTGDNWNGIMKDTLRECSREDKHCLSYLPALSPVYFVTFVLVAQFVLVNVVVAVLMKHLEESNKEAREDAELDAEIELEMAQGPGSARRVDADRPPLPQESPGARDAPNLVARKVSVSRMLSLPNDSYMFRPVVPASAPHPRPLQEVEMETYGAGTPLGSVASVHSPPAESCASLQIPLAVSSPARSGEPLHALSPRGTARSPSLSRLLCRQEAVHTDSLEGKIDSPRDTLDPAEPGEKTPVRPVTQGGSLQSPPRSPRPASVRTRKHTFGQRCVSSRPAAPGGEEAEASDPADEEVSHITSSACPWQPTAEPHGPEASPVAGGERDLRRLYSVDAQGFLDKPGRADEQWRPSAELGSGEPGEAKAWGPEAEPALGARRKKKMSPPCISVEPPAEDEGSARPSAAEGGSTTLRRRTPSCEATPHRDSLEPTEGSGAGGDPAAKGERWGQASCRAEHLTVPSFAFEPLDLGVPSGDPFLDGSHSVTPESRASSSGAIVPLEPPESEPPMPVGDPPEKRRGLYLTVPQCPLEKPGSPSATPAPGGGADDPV
Numbers without * were called inactive; . = no result given. Unless noted, no stated cut-off is given here; in the data, active means inhibition above about 30%; inactive means the rest.

SMILES	hDAT+cocaine	PostGolgi ctrl	Smad3 inh	TNAP act mid DEA	PostGolgi yeast	Cav32 inh
CN(C)CCCN1C(=O)c2oc3ccc(Cl)cc3c(=O)c2C1c1cccnc1 (configuration not stated)	-1.1	4	-3	0.8	3	-0.069
Cc1nn(-c2ccccc2)c2sc(C(=O)N3CCc4ccccc4C3)cc12	0.22	45*	-7	0.9	-1	-1.9
CC1CCN(C(=O)CSc2nnc(-c3cc4ccccc4cc3O)n2Cc2ccco2)CC1	2.2	39*	0	0.9	0	0.25
COC(=O)c1cc2ccccc2c(=O)s1	-1.3	-2	-2	0.9	0	0.58
CC1=C(C(=O)Nc2ccccc2)C(c2ccccc2)N2C(=O)CSC2=N1 (configuration not stated)	-0.66	13	6	0.9	-3	-11*
COc1ccc(C(=O)/C(=C\c2ccco2)N2C=CC=CC2=C(C#N)C#N)cc1	0.24	30	.	.	28	-6.8*
O=c1c2ccccc2nc(SCc2ccccc2)n1Cc1ccco1	0.16	18	5	0.9	19	-5.8*
O=C1c2ccccc2C(=O)N1CCCc1nc(-c2cccnc2)no1	1.6	-6	-2	1.1	-11	0.95
COC(=O)c1ccc(CSc2nc3c(c(=O)n2-c2ccccc2)SCC3)o1	-0.25	30	-8	0.9	-7	-1.3
CCn1c(SCc2nc(-c3ccccc3)no2)nc2ccccc21	1.1	22	-1	0.9	-9	-3.4*
CCCOc1ccc(C(=O)Nc2ccc(N3CCN(C(C)=O)CC3)cc2)cc1	0.2	3	.	0.8	-4	0.087
Fc1ccc(-n2nnnc2-c2cnc(-c3cccs3)nc2C(F)(F)F)cc1	-0.084	46*	.	.	1	-3.3
COc1ccc(C2/C(=C(/O)c3ccccc3)C(=O)C(=O)N2c2ccccn2)c(OC)c1 (configuration not stated)	-0.079	7	7	.	0	-0.5
Cc1nn(-c2cccc3cccnc23)c(=O)c2ccccc12	-0.36	30	5	.	2	0.071
O=C(C1CCCN(S(=O)(=O)c2ccc(Cl)cc2)C1)N(Cc1cccs1)C1CC1 (configuration not stated)	-0.025	21	.	1	94*	-5.6*
CCOC(=O)c1cnc(SCC(=O)Nc2ccc3c(c2)OCCO3)nc1N	-0.51	3	-2	0.9	5	-0.16
COC(=O)C(C)N(C(=O)c1cccc(Cl)c1)c1c(C)cccc1C (configuration not stated)	-0.4	7	12	.	-5	-2.4
CCOC(=O)c1cc(=O)n2nc(-c3ccc(C)cc3)nc2s1	-8.4*	0	7	0.9	-5	0.9
O=C(CSc1nnnn1-c1ccc(Cl)cc1)N1CCc2ccccc2C1	0.86	38*	3	0.9	19	-0.48
O=C(/C=C/c1ccccc1)NCCc1ccccc1	-0.29	.	.	.	.	-3.3
COc1ccc(S(=O)(=O)NCc2ccccn2)cc1	-0.28	-6	7	.	-6	0.83
CCOC(=O)C1CCN(C(=O)CN(c2cccc(C(F)(F)F)c2)S(C)(=O)=O)CC1	0.59	-2	-1	0.9	8	-0.5
CC1CCN(c2nc3ccc(C(=O)N4CCN(Cc5ccc6c(c5)OCO6)CC4)cc3s2)CC1	.	41*	-10	.	10	.
COC(=O)C1C2C=CC(C3CC23)C1C(=O)OCC(=O)c1ccc(OC)cc1 (configuration not stated)	2.4	-6	.	.	1	-0.96
Cc1cccc(-n2nnc(C(=O)NCc3ccco3)c2N)c1	0.92	-3	9	1	-1	0.38
SMILES	hDAT+cocaine	PostGolgi ctrl	Smad3 inh	TNAP act mid DEA	PostGolgi yeast	Cav32 inh
CSc1cccc(NC(=O)CN(Cc2ccc(Cl)cc2)S(C)(=O)=O)c1	0.23	8	-1	.	-9	-3.4*
Cc1ccc(-c2csc(NC(=O)CSc3nc(C)cc(=O)[nH]3)n2)cc1	2.3*	4	5	.	6	0.47
Oc1ccc(Br)cc1/C=N/N1CCN(Cc2ccccc2)CC1	2.4*	21	.	.	-2	-1.4
CCOc1ccc(NC(=O)CSc2nnc(C)n2CC2CCCO2)cc1 (configuration not stated)	1.6	-4	4	.	-3	0.78
Cc1oc2c(c1C(=O)c1ccc(Cl)cc1)C(=O)C(=O)c1ccccc1-2	.	58*	.	.	45*	.
Nc1ccc(-c2ccc(Nc3cc(S(=O)(=O)O)c(N)c4c3C(=O)c3ccccc3C4=O)cc2)c(S(=O)(=O)O)c1	.	.	94*	.	.	.
O=C(O)Cn1nnc(-c2cccs2)n1	.	4	-9	1	10	.
CCOC(=O)c1cc2nc(Nc3ccc(OC)cc3)sc2s1	0.87	0	-4	1	16	-0.4
O=C(O)C1C2C=CC(C2)C1C(=O)N1CCOCC1 (configuration not stated)	-0.032	53*	2	0.8	-10	-0.11
CCc1cc(C(=O)NNC(=S)Nc2cccc(C)c2)cs1	0.64	.	-5	.	.	-2.2
COc1ccc2[nH]c(=O)c(CN(CCCN(C)C)C(=O)Nc3ccc(F)cc3)cc2c1	0.14	10	9	0.9	2	-2
CC(=O)Nc1ccc(S(=O)(=O)NNC(=O)COc2ccc(C(C)(C)C)cc2)cc1	1.4	6	.	.	-3	-2.5
CCCCc1ccc(Nc2ncnc3nc[nH]c23)cc1	.	60*	1	1.2	-6	.
CCN(CC)c1ccc(NC(=O)c2cccnc2)c(C)c1	-0.027	7	-21	.	-2	0.045
CCCn1c(SCC(=O)Nc2nonc2C)nnc1-c1ccoc1C	-0.11	7	10	0.9	1	1.1
CCCCCn1c(NC2CCCCC2)nc2c1c(=O)[nH]c(=O)n2C	2.9*	.	.	1	.	-1.3
O=S(=O)(NCCSCc1ccc(Cl)cc1Cl)c1ccc2c(c1)OCCO2	0.42	27	.	.	0	-4.5*
CC(C(=O)Nc1ccc(S(=O)(=O)N2CCCC2)cc1)N1CCN(C(=O)c2ccco2)CC1 (configuration not stated)	0.82	1	.	.	-3	1
Cn1nc(-c2ccc(C(=O)Nc3cccc(Cl)c3)cc2)c2ccccc2c1=O	-1*	0	-112	.	6	0.44
CN(Cc1ccccc1)Cc1nc2c(c(=O)n(C)c(=O)n2C)n1Cc1ccc(Cl)cc1	0.12	31*	-6	0.9	1	.
O=C(O)CCC(=O)c1ccc2c(c1)OCCO2	-0.22	0	5	0.8	1	2.3
Cc1nnc(N/N=C/c2cc([N+](=O)[O-])c(N3CCC(C)CC3)cc2N2CCC(C)CC2)n1N	0.23	17	.	.	-7	-6.7*
Cc1ccc(Nc2nc(N)nc(CN3CCN(Cc4ccc5c(c4)OCO5)CC3)n2)cc1	0.18	6	2	0.9	-2	-2.4

High-throughput results from PubChem.
